{"source": "PubChem BioAssay (NCATS)", "note": "“And” between values parts separate entries of the source, which are not always exact repeats. Identical values can stand only once. Inconclusive results are not listed. Entries that show only a call come without a potency. The source holds several records for some structures; these can differ, active in one and inactive in another. The source made the active and inactive calls. Calls come from the whole dose curve; as a rule, active = well fitted curve in the direction sought with a large enough effect; inconclusive = small, poorly fitted or top-dose-only effect, or another doubt; inactive = no such curve, though single readings can be large; an effect the other way counts as inactive or inconclusive. Where a SMILES comes first, the peptide text is derived from it. [ ]: non-standard residue; d: D form. Note: nearly all actives have a fitted effect of over 70% in size."}
{"assay": "Primary qHTS for inhibitors of nuclear receptor binding SET domain protein 2 (NSD2) in an isogenic RCH-ACV NSD2 p.E1099K mutant (9B) (AID 1645876)", "details": "RCH-ACV NSD2 E1099K (9B) viability, CellTiter-Glo, 72 h; series mostly up to 44.9 µM"}
{"compound": "O=C(O[C@H]1[C@@H]2C=CO[C@@H](O[C@@H]3O[C@H](CO)[C@@H](O)[C@H](O)[C@H]3O)[C@@H]2[C@@]2(CO)O[C@@H]12)c1ccc(O)cc1", "Potency": "inactive"}
{"compound": "COc1cc(/C=C/C(=O)OC2CC(C)=C(C(=O)O)/C2=C/CO[C@@H]2O[C@H](CO)[C@@H](O)[C@H](O)[C@H]2O)ccc1O", "note": "(some centres undefined)", "Potency": "inactive"}
{"compound": "COc1ncc(-c2ccc3c(Nc4cc(Oc5cc(F)cc(F)c5)cc(C(=O)O)c4)c(S(=O)(=O)NC4CC4)cnc3c2)c(OC)n1", "Potency": "inactive"}
{"compound": "CC1OC(OC2C(C)OC(OC3C(OC(=O)/C=C/c4ccc(O)cc4)C(CO)OC(OC4(COC(=O)/C=C/c5ccc(O)cc5)OC(CO)C(O)C4O)C3OC3OCC(O)(CO)C3O)C(O)C2O)C(O)C(O)C1O", "note": "(centres undefined)", "activity change, negative = viability loss": "-6.92% [at 9.23 µM] (inactive)"}
{"compound": "CC1CCC2C(C)(C)C(O)CCC2(C)C12Cc1c(O)cc3c(c1O2)CN(C(CCC(N)=O)C(=O)O)C3=O", "note": "(centres undefined)", "Potency": "inactive"}
{"compound": "Cc1cc(O)c(C(C)C)cc1O[C@@H]1O[C@H](CO)[C@@H](O)[C@H](O)[C@H]1O", "Potency": "inactive"}
{"compound": "C=C(C(=O)OC)C1CCC2(C)C(O[C@@H]3O[C@H](CO)[C@@H](O)[C@H](O)[C@H]3O)CC(=O)C(C)C2C1O", "note": "(some centres undefined)", "Potency": "inactive"}
{"compound": "C[C@@H]1O[C@@H](O[C@H]2[C@H](O[C@H]3CO[C@@H](O[C@H]4CC[C@@]5(C)C(CC[C@]6(C)C5CC[C@]57OC[C@@]8(CC[C@](C)(CO)CC85)[C@H](O)C[C@]76C)C4(C)C)[C@H](O[C@@H]4O[C@H](CO)[C@@H](O)[C@H](O)[C@H]4O)[C@H]3O)O[C@H](CO)[C@@H](O)[C@@H]2O)[C@H](O)[C@H](O)[C@H]1O", "note": "(some centres undefined)", "outcome": "inactive [at 9.23 µM]"}
{"compound": "CO[C@@H]1CC[C@H](OC[C@]2(COC(=O)c3ccc(C)[nH]3)[C@H](OC(C)=O)CC[C@@]3(C)[C@@H]4CC=C(C)[C@@H](C5=C(O)C(=O)OC5O)[C@]4(C)CC[C@@H]32)O[C@H]1C", "note": "(some centres undefined)", "Potency": "inactive"}
{"compound": "CC1CCC2C(C)(C)CC(C)(CO)C2(O)C1C(=O)O", "note": "(centres undefined)", "Potency": "inactive"}
{"compound": "O=C(OCc1cccc(O)c1O[C@@H]1O[C@H](CO)[C@@H](O)[C@H](O)[C@H]1O)C1(O)C(=O)C2C=CC1C1C=CC(=O)C(O)(C(=O)OCc3cccc(O)c3O[C@@H]3O[C@H](CO)[C@@H](O)[C@H](O)[C@H]3O)C21", "note": "(some centres undefined)", "activity change, negative = viability loss": "-9.51% [at 9.23 µM] (inactive)"}
{"compound": "CC1=C2[C@@H]([C@H](C)CC[C@H]2/C=C(\\C)C(=O)O)[C@H](O)C1", "Potency": "inactive"}
{"compound": "CCC[C@@H]1C[C@@H](C(=O)N[C@@H]([C@H]2O[C@H](SC)[C@H](O)[C@@H](O)[C@@H]2O)[C@@H](C)O)N(C)C1", "Potency": "inactive"}
{"compound": "Cc1c(N2C(=O)c3ccc(C(=O)O)cc3C2=O)c(=O)n(-c2ccccc2)n1C", "Potency": "inactive"}
{"compound": "CC(C)CNC(=O)/C=C/CCCCc1ccc2c(c1)OCO2", "Potency": "inactive"}
{"compound": "C[C@@H]1C(=O)O[C@H]2CC34[C@H]5C[C@@H](C(C)(C)C)C36[C@@H](OC(=O)[C@@H]6O)OC4(C(=O)O5)[C@]21O", "note": "(some centres undefined)", "Potency": "inactive"}
{"assay": "Primary qHTS for inhibitors of nuclear receptor binding SET domain protein 2 (NSD2) in an RCH-ACV wild type WT cells (2C) (AID 1645877); note: potency is the fitted concentration of half-maximal effect", "details": "RCH-ACV NSD2 WT (2C) viability, CellTiter-Glo, 72 h; series mostly up to 44.9 µM"}
{"compound": "CC1(C)CC[C@]2(C(=O)O)CC[C@]3(C)C(=CCC4[C@@]5(C)CCC(O[C@@H]6OC[C@H](O)[C@H](O)[C@H]6O[C@@H]6O[C@H](CO)[C@@H](O)[C@H](O)[C@H]6O)[C@@](C)(CO)C5CC[C@]43C)[C@@H]2C1", "note": "(some centres undefined)", "Potency": "inactive"}
{"compound": "NC1CCC(N[C@@H]2C[C@H]2c2ccccc2)CC1", "note": "(some centres undefined)", "Potency": "inactive and 26.3 µM (active)"}
{"compound": "COC(=O)[C@]12C(=O)C(C)=C(O)[C@@]1(C)C(C)=CC1[C@@]34CC[C@@H](OC(C)=O)C(C)(C)C3[C@H](C[C@]12C)OC4=O", "note": "(some centres undefined)", "Potency": "inactive"}
{"compound": "C=C1CC[C@H]2[C@@](C)(CCC[C@@]2(C)C(=O)O)[C@@H]1CCC(C)CCO", "note": "(some centres undefined)", "Potency": "inactive"}
{"compound": "CC(C)CC(=O)OC[C@H]1O[C@@](COC(=O)CC(C)C)(O[C@H]2O[C@H](CO)[C@@H](O)[C@H](O)[C@H]2O)[C@@H](OC(=O)CC(C)C)[C@@H]1OC(=O)CC(C)C", "Potency": "inactive"}
{"compound": "C=C1C(=O)OC2CC(C)=C(C(C)CCCO[C@@H]3O[C@H](CO)[C@@H](O)[C@H](O)[C@H]3O)C(O)C12", "note": "(some centres undefined)", "Potency": "inactive"}
{"compound": "CC1(C)CC2C3=CCC4C5(C)CCC(OC6OC(CO)C(O)C(OC7OC(CO)C(O)C(OC8OC(CO)C(O)C(OC9OC(COC%10OC(CO)C(O)C(O)C%10O)C(O)C(O)C9O)C8O)C7O)C6O)C(C)(C)C5CCC4(C)C3(C)CCC2(C(=O)O)CC1O", "note": "(centres undefined)", "activity change, negative = cell killing": "4.6% [at 9.23 µM] (inactive)"}
{"compound": "C/C=C/C=C/C(CC(=O)O)Nc1ccc(C=O)cc1", "note": "(centres undefined)", "Potency": "inactive"}
{"compound": "C[C@@H]1O[C@@H](O[C@H]2[C@H](O[C@H]3[C@H](O[C@H]4CC[C@@]5(C=O)C(CC[C@]6(C)C5CC=C5C7CC(C)(C)C[C@@H](O)[C@]7(C)CC[C@]56C)C4(C)C)O[C@H](C(=O)O)[C@@H](O)[C@@H]3O)OC[C@@H](O)[C@@H]2O)[C@H](O)[C@H](O)[C@H]1O", "note": "(some centres undefined)", "activity change, negative = cell killing": "-3.05% [at 9.23 µM] (inactive)"}
{"compound": "CC1(C)CC[C@]2(C(=O)O[C@@H]3O[C@H](CO)[C@@H](O)[C@H](O)[C@H]3O)CC[C@]3(C)C(=CCC4[C@@]5(C)C[C@@H](O)[C@H](O)[C@@](C)(CO)C5CC[C@]43C)C2C1", "note": "(some centres undefined)", "Potency": "inactive"}
{"compound": "O=C(O)CCc1cc2ccoc2cc1O[C@@H]1O[C@H](CO[C@@H]2OC[C@](O)(CO)[C@H]2O)[C@@H](O)[C@H](O)[C@H]1O", "Potency": "inactive"}
{"compound": "COc1cc2c(cc1O)C1(OC)Cc3ccc4c(c3C1N(C)CC2)OCO4", "note": "(centres undefined)", "Potency": "inactive"}
{"compound": "C[C@]1(OC(=O)/C=C/c2ccccc2)C[C@H](O)[C@]2(O)C=CO[C@@H](O[C@@H]3O[C@H](CO)[C@@H](O)[C@H](O)[C@H]3O)C12", "note": "(some centres undefined)", "Potency": "inactive"}
{"compound": "OC[C@H]1O[C@@H](OC(CCCCc2ccc(O)cc2)CCc2ccc(O)cc2)[C@H](O[C@@H]2OC[C@](O)(CO)[C@H]2O)[C@@H](O)[C@@H]1O", "note": "(some centres undefined)", "Potency": "inactive"}
{"compound": "C=CC(C)(CC/C=C(\\C)CC/C=C(\\C)CC(O)/C=C(\\C)C(=O)O)O[C@@H]1O[C@H](CO)[C@@H](O)[C@H](O)[C@H]1O[C@@H]1O[C@H](CO)[C@@H](O)[C@H](O)[C@H]1O", "note": "(some centres undefined)", "Potency": "inactive"}
{"compound": "CO/N=C(/C(=O)N[C@@H]1C(=O)N2C(C(=O)O)=C(CSC(=O)c3ccco3)CS[C@H]12)c1csc(N)n1", "Potency": "inactive"}
{"compound": "CN1C(=O)c2ccccc2-n2c(nc3ccccc3c2=O)[C@@]12O[C@H]2c1ccccc1", "Potency": "inactive"}
{"compound": "COc1ccc(C2=CC(=O)OC2Cc2ccc(O)cc2)c(O)c1", "note": "(centres undefined)", "Potency": "inactive"}
{"compound": "CCC[C@@H]1C[C@@H](C(=O)N[C@@H]([C@H]2O[C@H](SC)[C@H](OP(=O)(O)O)[C@@H](O)[C@H]2O)[C@H](C)Cl)N(C)C1", "Potency": "inactive"}
{"compound": "COC(=O)CC[C@@H](C)[C@H]1CC[C@H]2[C@@H]3CC(=O)[C@H]4C[C@H](OC(C)=O)CC[C@]4(C)[C@H]3CC[C@]12C", "Potency": "inactive"}
{"compound": "C=CCc1ccc(O[C@@H]2O[C@H](CO[C@@H]3O[C@@H](C)[C@H](O)[C@@H](O)[C@H]3O)[C@@H](O)[C@H](O)[C@H]2O)cc1", "Potency": "inactive"}
{"compound": "CC(=O)N[C@H](Cc1ccc(O)cc1)C(=O)N[C@H](CCCN=C(N)N)C(=O)N[C@H](Cc1ccccc1)C(N)=O", "note": "(Ac-[dY]-[dR]-[dF]-NH2)", "Potency": "inactive"}
{"compound": "C=C[C@H]1[C@H](O[C@@H]2O[C@H](CO)[C@@H](O)[C@H](O)[C@H]2O)OC=C2C(=O)OCC[C@]21O", "Potency": "inactive"}
{"compound": "C[C@@H]1O[C@@H](O[C@H]2[C@H](O)[C@@H](O)[C@H](OC[C@H]3O[C@@H](OC(=O)[C@]45CCC(C)(C)C[C@H]4C4=CCC6[C@@]7(C)C[C@H](O)[C@H](O[C@@H]8O[C@H](CO)[C@@H](O)[C@H](O)[C@H]8O)[C@@](C)(C(=O)O)C7CC[C@@]6(C)[C@]4(C)CC5)[C@H](O[C@@H]4O[C@H](CO)[C@@H](O)[C@H](O)[C@H]4O)[C@@H](O)[C@@H]3O)O[C@@H]2CO)[C@H](O)[C@H](O)[C@H]1O", "note": "(some centres undefined)", "activity change, negative = cell killing": "-0.13% [at 9.23 µM] (inactive)"}
{"compound": "O=C(O[C@H]1[C@@H]2C=CO[C@@H](O[C@@H]3O[C@H](CO)[C@@H](O)[C@H](O)[C@H]3O)[C@@H]2[C@@]2(CO)O[C@@H]12)c1ccc(O)cc1", "Potency": "inactive"}
{"compound": "COc1cc(/C=C/C(=O)OC2CC(C)=C(C(=O)O)/C2=C/CO[C@@H]2O[C@H](CO)[C@@H](O)[C@H](O)[C@H]2O)ccc1O", "note": "(some centres undefined)", "Potency": "inactive"}
{"compound": "COc1ncc(-c2ccc3c(Nc4cc(Oc5cc(F)cc(F)c5)cc(C(=O)O)c4)c(S(=O)(=O)NC4CC4)cnc3c2)c(OC)n1", "Potency": "inactive"}
{"compound": "CC1OC(OC2C(C)OC(OC3C(OC(=O)/C=C/c4ccc(O)cc4)C(CO)OC(OC4(COC(=O)/C=C/c5ccc(O)cc5)OC(CO)C(O)C4O)C3OC3OCC(O)(CO)C3O)C(O)C2O)C(O)C(O)C1O", "note": "(centres undefined)", "activity change, negative = cell killing": "-11.9% [at 9.23 µM] (inactive)"}
{"compound": "CC1CCC2C(C)(C)C(O)CCC2(C)C12Cc1c(O)cc3c(c1O2)CN(C(CCC(N)=O)C(=O)O)C3=O", "note": "(centres undefined)", "Potency": "inactive"}
{"compound": "Cc1cc(O)c(C(C)C)cc1O[C@@H]1O[C@H](CO)[C@@H](O)[C@H](O)[C@H]1O", "Potency": "inactive"}
{"compound": "C=C(C(=O)OC)C1CCC2(C)C(O[C@@H]3O[C@H](CO)[C@@H](O)[C@H](O)[C@H]3O)CC(=O)C(C)C2C1O", "note": "(some centres undefined)", "Potency": "inactive"}
{"compound": "C[C@@H]1O[C@@H](O[C@H]2[C@H](O[C@H]3CO[C@@H](O[C@H]4CC[C@@]5(C)C(CC[C@]6(C)C5CC[C@]57OC[C@@]8(CC[C@](C)(CO)CC85)[C@H](O)C[C@]76C)C4(C)C)[C@H](O[C@@H]4O[C@H](CO)[C@@H](O)[C@H](O)[C@H]4O)[C@H]3O)O[C@H](CO)[C@@H](O)[C@@H]2O)[C@H](O)[C@H](O)[C@H]1O", "note": "(some centres undefined)", "outcome": "inactive [at 9.23 µM]"}
{"compound": "CO[C@@H]1CC[C@H](OC[C@]2(COC(=O)c3ccc(C)[nH]3)[C@H](OC(C)=O)CC[C@@]3(C)[C@@H]4CC=C(C)[C@@H](C5=C(O)C(=O)OC5O)[C@]4(C)CC[C@@H]32)O[C@H]1C", "note": "(some centres undefined)", "Potency": "inactive"}
